This is a sample that favours compounds with a hit; in the whole collection about 18% have one here.
HepG2 viability: qHTS for Inhibitors of TGF-b: Cytotox Counterscreen; hit rate 0.76% among 410,000; AID 588856, 2011; HepG2 CAGA-GFP viability, ATP luminescence, 18 h; Potency, µM (highest dose often 46.1 µM), without a hit: at the top dose activity change, negative = cytotoxicity, usual class: cytotoxic; further: potency means the concentration at half of the fitted maximal effect
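CellTiter-Glo luminescence gave cytotoxicity after 18 hours at 37 degrees C. The cells were HepG2 CAGA-GFP in 1% FBS DMEM, stimulated with 500 pg/mL TGF-beta after compound addition. %Activity was normalised to no-cell wells (complete cell-killing) and DMSO (no toxicity), and curves were fitted and classified.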
DT40 TDP1 no CPT: qHTS for Inhibitors of human tyrosyl-DNA phosphodiesterase 1 (TDP1): qHTS in cells in absence of CPT; DT40 Tdp1-/- hTDP1 cells, no CPT, ATP luminescence, 48 h; Potency, µM (series often up to 46.2 µM), for inactives: at the highest dose activity change, negative = growth inhibition, actives largely listed as inhibitors; hit rate 15% among 420,000; further: potency means the concentration at half of the fitted maximal effect; on the % scale 0 is the no-effect control and ±100 the full control effect; nearly all actives have a fitted effect of over 55% in size
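Compound effects on proliferation are scored in DT40 Tdp1-/-;hTDP1 cells in the absence of CPT. ATP levels (CellTiter-Glo luminescence) are recorded after a ≥48 hr, 37 °C incubation.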
IL-1B inflam inh: qHTS for Inhibitors of Inflammasome Signaling: IL-1-beta AlphaLISA Primary Screen. THP-1 LPS/ATP IL-1B secretion, AlphaLISA, 16 h; active compounds read low. activity change, % at 57.5 µM. hit rate 4.7% among 360,000; in the data active means activity change below about -50%; inconclusive means mostly about -30% to -49%; further: on the % scale 0 is the no-effect control and ±100 the full control effect
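Secreted IL-1B measured by AlphaLISA bead assay after 16 h compound exposure of THP-1 cells; compounds (final up to 57.5 uM) added 1 h before LPS (250 ng/mL) and ATP (1.25 mM) stimulation; lower signal means less secretion.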
TGFb inhibitor: qHTS for Inhibitors of TGF-b; HepG2 CAGA-GFP TGF-b/SMAD3 reporter, GFP fluorescence, 18 h; TGF-beta stimulated, 500 pg/mL final; Potency, µM (top dose mostly 46.1 µM), for inactives: at the highest dose activity, negative = inhibition, usual class: inhibitors; hit rate 1.2% among 410,000; AID 588855, 2011; further: potency means the concentration at half of the fitted maximal effect; on the % scale 0 is the no-effect control and ±100 the full control effect; nearly all actives have a fitted effect of over 65% in size
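Inhibition of TGF-beta-driven CAGA-GFP reporter expression in HEPG2 cells is measured by cellular GFP fluorescence after 18 h stimulation with 500 pg/mL recombinant TGF-beta in 1% FBS medium at 37 degrees C.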
TDP1 cell CPT: qHTS for Inhibitors of human tyrosyl-DNA phosphodiesterase 1 (TDP1): qHTS in cells in presence of CPT | hit rate 12% among 420,000 | Potency, µM (top dose mostly 46.2 µM), inactives show top-dose activity change, negative = growth inhibition, hits mostly inhibitors | chicken DT40 Tdp1-/-;hTDP1 cells + 20 nM CPT, ATP luminescence, 48 h; further: potency means the concentration at half of the fitted maximal effect; on the % scale 0 is the no-effect control and ±100 the full control effect; nearly all actives have a fitted effect of over 55% in size
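Cell growth measured by CellTiter-Glo luminescence after a minimum 48 h, 37 C compound exposure with 20 nM CPT in Tdp1-knockout DT40 cells stably expressing hTDP1, seeded 400/well; qHTS titration format.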
TDP1 block: qHTS Assay for Inhibitors of Tyrosyl-DNA Phosphodiesterase (TDP1); Tyrosyl-DNA phosphodiesterase 1 (Homo sapiens), Q9NUW8; AID 485290, 2010; Potency, µM (doses to about 130 µM), inactives show at the highest dose activity change, negative = inhibition, hits mostly inhibitors; hit rate 0.28% among 350,000; recombinant TDP1, AlphaScreen DNA substrate cleavage; further: potency means the concentration at half of the fitted maximal effect; on the % scale 0 is the no-effect control and ±100 the full control effect; nearly all actives have a fitted effect of over 40% in size
Target sequence (Q9NUW8 whole entry, looked up): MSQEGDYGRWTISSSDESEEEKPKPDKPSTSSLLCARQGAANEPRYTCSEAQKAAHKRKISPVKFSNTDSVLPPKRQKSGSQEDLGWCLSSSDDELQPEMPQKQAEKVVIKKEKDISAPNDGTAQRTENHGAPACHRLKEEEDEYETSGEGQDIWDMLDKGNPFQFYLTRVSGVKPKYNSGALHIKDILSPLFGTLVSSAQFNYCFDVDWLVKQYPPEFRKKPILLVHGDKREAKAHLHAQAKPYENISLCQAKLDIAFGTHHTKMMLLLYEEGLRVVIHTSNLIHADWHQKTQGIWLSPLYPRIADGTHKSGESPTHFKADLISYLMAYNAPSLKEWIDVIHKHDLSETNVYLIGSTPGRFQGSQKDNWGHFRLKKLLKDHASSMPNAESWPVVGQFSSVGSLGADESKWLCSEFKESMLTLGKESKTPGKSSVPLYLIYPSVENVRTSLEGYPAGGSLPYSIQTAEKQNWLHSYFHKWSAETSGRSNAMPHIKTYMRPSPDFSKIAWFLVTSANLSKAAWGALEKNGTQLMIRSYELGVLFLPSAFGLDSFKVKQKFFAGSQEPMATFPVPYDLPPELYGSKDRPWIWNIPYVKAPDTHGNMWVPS
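Compounds were preincubated with Tdp1 (1 nM final) for 15 min at room temperature before substrate (15 nM final) started a 5 min reaction; beads (10 ug/ml final) were then added for 10 min before AlphaScreen detection.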
* = called active by the depositor; ? = inconclusive; / = not tested or not shown; [ ] = remark or other dose. Unless noted, the call rests on the fitted dose curve; in most records, active means well fitted curve in the direction sought with a large enough effect; inconclusive means small, poorly fitted or top-dose-only effect, or another doubt; inactive means no such curve, though single readings can be large; an effect the other way counts as inactive or inconclusive.

SMILES	HepG2 viability	DT40 TDP1 no CPT	IL-1B inflam inh	TGFb inhibitor	TDP1 cell CPT	TDP1 block
CCS(=O)(=O)c1c([N+](=O)[O-])ncn1C	-44.0%	7.31µM*	-11.7	17.8µM*	5.17µM*	-2.7%
COc1ccccc1C(=O)Nc1ccccc1SC(=O)c1ccccc1OC	-75.1%	2.59µM*	-2.9	?	2.59µM*	/
COc1cc2c(cc1OC)CN(C(=O)CN1CCN(S(=O)(=O)c3ccc(C)c(C)c3)CC1)CC2	0.0%	13µM*	-14.3	-14.8%	23.1µM*	4.0%
COc1ccc(-n2c(=O)c3c4c(sc3n(Cc3ccc(F)cc3)c2=O)CN(C(C)=O)CC4)c(OC)c1	-30.6%	13µM*	/	?	20.6µM*	3.9%
COC(=O)c1ccccc1NC(=O)C1CCCN(S(=O)(=O)c2ccc(F)cc2)C1 (stereo not given)	-3.4%	10.3µM*	-1.2	0.0%	14.6µM*	6.2%
O=C(NCc1ccc(OC(F)(F)F)cc1)C1CCC(=O)N(C2CC2)C1 (stereo not given)	-1.4%	-26.6%	14.0	2.9%	?	1.3%
CC(=O)Nc1cc(-c2cccc(C(=O)NCCN(C)C)c2)cn2c(-c3ccc(C(C)=O)cc3)cnc12	-73.3%	20.6µM*	62.0	-5.5%	?	/
O=C(Cn1c(=O)oc2ccccc21)Nc1ccccc1Cl	19.4%	?	3.3	0.0%	-1.5%	/
CCOC(=O)N1C2=NC(C(=O)OC)=C(C(=O)OC)[C@@H]3N(C)c4ccccc4[C@]23C[C@H]1C(=O)OC	-21.7%	18.4µM*	0.0	-12.3%	16.4µM*	-1.4%[12.3 µM]
COC(=O)Cc1c(O)ccn(Cc2ccc(Cl)c(Cl)c2)c1=O	3.3%	3.3%	4.1	1.2%	-0.1%	0.6%
COc1ccc(C2CC(c3ccccc3)Oc3cc(OC)ccc32)cc1 (stereo not given)	10.9%	/	/	-5.2%	/	-9.1%
CCN(CC)C(=O)Cn1cc(SCC(=O)Nc2ccccc2F)c2ccccc21	-15.2%	25.9µM*	/	-54.0%	?	7.7%
CC(C)CCNC(=O)CN1C(=O)c2cccnc2Sc2ccccc21	-67.2%	-16.1%	/	10.1%	-15.6%	-0.6%
Cn1c(N)c(C(=O)COC(=O)C2Cc3ccccc3CN2S(C)(=O)=O)c(=O)n(C)c1=O (stereo not given)	-8.1%	?	48.2	0.2%	?	/
COc1ccc(C(=O)NC(=S)NNC(=O)c2cccc(C)c2)cc1	-10.3%	23.1µM*	40.3	-2.9%	25.9µM*	/
N=c1c2c(-c3ccccc3)c(-c3ccccc3)n(Cc3ccco3)c2ncn1Cc1ccco1	-118.7%	6.51µM*	-5.7	0.0%	9.2µM*	13.2%
O=C(Nc1ccc(OC(F)F)cc1)c1nc(S(=O)(=O)Cc2ccccc2F)ncc1Cl	11.2µM*	1µM*	/	12.6µM*	0.447µM*	/
O=C(COC(=O)c1ccc(O)cc1O)NC1CCCCCC1	-0.9%	?	47.5	-8.1%	?	/
O=S(=O)(Nc1cccc(-c2ccc(N3CCCC3)nn2)c1)c1ccc(F)c(C(F)(F)F)c1	0.3%	2.1%	/	-13.1%	6.5%	4.1%
CCOC(=O)CSc1nnc2n1C(C)(C)Cc1ccccc1-2	-29.5%	-1.7%	-6.8	-11.5%	7.8%	0.0%
COc1cc(OC)c2c(-c3ccccc3)cc(=O)oc2c1C(CCN1CCOCC1)c1ccc2c(c1)OCO2 (stereo not given)	-30.2%	?	-14.7	?	14.6µM*	4.1%[56.1 µM]
O=C(Nc1ccccc1)C1CCOC1=O (stereo not given)	13.6%	-3.6%	10.6	8.9%	-3.7%	/
Clc1cccc(CNc2nc(-c3cccnc3)nc3ccccc23)c1	-18.9%	?	-16.6	-23.2%	?	3.0%
COc1ccccc1OC(C)C(=O)Nc1ccc(S(=O)(=O)N2CCN(C)CC2)cc1 (stereo not given)	1.8%	9.2%	10.3	-0.6%	4.7%	/
CCOc1ccc(CNC(=O)COc2cc(=O)n(C)c3ccccc23)cc1	-11.4%	?	/	3.0%	-4.0%	8.1%
SMILES	HepG2 viability	DT40 TDP1 no CPT	IL-1B inflam inh	TGFb inhibitor	TDP1 cell CPT	TDP1 block
CC1(C(=O)O)CCC(C(=O)NNC(=O)c2ccccc2O)C1(C)C (stereo not given)	24.7%	11.9%	16.2	26.8%	2.0%	/
COc1ccc(-c2nnc(NC(=O)c3ccc([N+](=O)[O-])o3)o2)c(OC)c1	-22.8%	18.4µM*	-18.5	?	?	4.1%
CC(=O)c1cccc(OC(=O)Oc2cccc(C(C)=O)c2)c1	-4.0%	-36.4%	2.4	-4.6%	?	/
COc1cc(/C=C/C(=O)N2CCCCC2=O)cc(OC)c1OC	/	3.76µM*	/	/	2.99µM*	-3.1%[56.1 µM]
Cc1ccc(-c2csc(N3CCN(CCCn4c(C(F)(F)F)nc5ccccc54)CC3)n2)cc1	-24.3%	14.6µM*	28.8	?	20.6µM*	/
CNc1c([N+](=O)[O-])ncn1C	2.7%	-1.6%	7.5	16.4%	11.3%	4.2%
O=C(/C=C/c1ccccc1Cl)NNC(=O)c1ccncc1	-39.0%	-1.4%	-2.1	-24.0%	7.3%	1.3%
COc1ccc(C(=O)N2CCCC2(C)C(=O)O)cc1C(F)(F)F (stereo not given)	-4.8%	-0.9%	0.0	-5.5%	-17.6%	/
COc1cccc(NC(=S)/C(=C(\[O-])c2cc(C)n(-c3ccccc3F)c2C)[n+]2ccc(N(C)C)cc2)c1	-41.7%	11.6µM*	-17.0	?	20.6µM*	9.2%
COc1ccc(CNC(=O)c2c(-c3c(F)cccc3Cl)noc2C)cc1	-19.4%	?	26.3	0.4%	-1.7%	/
CC[C@@]12C(=O)N(c3ccc(OC)cc3)C(=O)N1[C@H](c1ccc(Cl)cc1)[C@@H]1C(=O)N(C3CCCCC3)C(=O)[C@@H]12	3.1%	?	?	?	20.6µM*	/
CCCCNc1c2c(nc3c(-c4ccccc4)c(C)nn13)CCC2	-62.0%	29.1µM*	-26.3	-2.8%	20.6µM*	-0.5%
COC(=O)c1cccc(NC(=O)C2CCN(S(=O)(=O)Cc3ccccc3)CC2)c1C	-16.3%	6.7%	/	-11.3%	-8.2%	8.6%

Compound activity deposited in PubChem by National Center for Advancing Translational Sciences (NCATS).
